# Experimental data reported in PMC4336329 (PLoS ONE, 2015).
# Out of some 310,000 compounds screened, about 14,000 (4.5%) showed an effect of 50% or more. Effects have a minus sign here. The sample holds strong results, similar compounds and a random draw of the others, so the mix is not that of the screen.
# Molecular target: human ether-à-go-go-related gene (hERG) potassium channel (human, UniProt Q12809)
# Assay: primary screen, population patch clamp on CHO cells stably expressing hERG; higher = less effect of the substance
# 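Further: peak tail current of the secondary pulse compared with the same well before compound.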
# Chain of human ether-à-go-go-related gene (hERG) potassium channel (Q12809 whole entry, looked up): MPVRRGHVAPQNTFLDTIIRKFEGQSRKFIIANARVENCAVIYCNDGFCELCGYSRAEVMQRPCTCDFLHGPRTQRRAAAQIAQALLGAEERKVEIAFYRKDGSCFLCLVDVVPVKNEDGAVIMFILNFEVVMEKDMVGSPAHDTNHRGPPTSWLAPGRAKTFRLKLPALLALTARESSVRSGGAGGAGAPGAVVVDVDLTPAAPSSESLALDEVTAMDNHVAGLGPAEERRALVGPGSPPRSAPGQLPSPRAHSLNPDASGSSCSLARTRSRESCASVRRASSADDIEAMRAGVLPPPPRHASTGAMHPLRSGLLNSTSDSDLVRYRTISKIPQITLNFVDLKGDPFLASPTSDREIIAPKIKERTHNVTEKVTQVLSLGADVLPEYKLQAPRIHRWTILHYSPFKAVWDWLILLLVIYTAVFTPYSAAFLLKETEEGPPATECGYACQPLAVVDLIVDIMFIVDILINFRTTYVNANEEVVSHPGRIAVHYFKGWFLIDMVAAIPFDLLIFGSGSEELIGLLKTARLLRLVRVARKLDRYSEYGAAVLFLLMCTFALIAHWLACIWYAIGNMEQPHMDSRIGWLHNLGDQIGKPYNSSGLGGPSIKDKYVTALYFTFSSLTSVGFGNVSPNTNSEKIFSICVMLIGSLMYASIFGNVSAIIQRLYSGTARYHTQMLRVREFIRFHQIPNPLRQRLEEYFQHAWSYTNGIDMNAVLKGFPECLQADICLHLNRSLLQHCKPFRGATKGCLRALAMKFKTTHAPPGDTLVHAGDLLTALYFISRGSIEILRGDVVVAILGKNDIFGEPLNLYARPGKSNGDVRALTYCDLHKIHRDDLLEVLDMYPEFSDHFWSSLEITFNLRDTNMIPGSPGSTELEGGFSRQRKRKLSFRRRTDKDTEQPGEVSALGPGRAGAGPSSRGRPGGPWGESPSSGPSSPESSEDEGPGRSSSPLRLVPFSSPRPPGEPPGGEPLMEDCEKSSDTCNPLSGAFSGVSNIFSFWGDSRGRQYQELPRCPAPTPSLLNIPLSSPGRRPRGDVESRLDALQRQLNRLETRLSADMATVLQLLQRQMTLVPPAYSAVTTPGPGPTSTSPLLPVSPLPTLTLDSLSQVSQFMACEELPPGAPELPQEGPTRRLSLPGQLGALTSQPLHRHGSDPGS
row,Compound,"hERG current change (%, negative = inhibition) at 10uM [%]"
1,O=C1C2CCCCN2C(=O)N1CCCN1CCN(c2ccc(F)cc2)CC1 (centres unmarked),-34.8
2,O=C(CNS(=O)(=O)c1ccccc1)N1CCN(Cc2ccccc2)CC1,5.89
3,Cc1ccc(Nc2nc(N)nc(CN3CCN(C)CC3)n2)cc1,-27.8
4,COc1ccc(Nc2nc(NCC3CCCO3)c3ccccc3n2)c(OC)c1.Cl (centres unmarked),-71.7
5,Cc1ccc(C(CCN)c2ccco2)cc1 (centres unmarked),-2.63
6,CCOCCCNC(=O)c1cn(CC)c2ccc(S(=O)(=O)N3CCC(C)CC3)cc2c1=O,-22.6
7,CN(C)CCCNCCCNC(=O)/C=N/O,10.2
8,Cc1c(CN2CCC(CO)(Cc3cccc(C(F)(F)F)c3)CC2)c2ccccc2n1C,-47.2
9,Cc1ccccc1CSCCNC(=O)c1ccc(Cl)c(S(=O)(=O)N2CCOCC2)c1,-42.2
10,CCC(C)NCCOCCOc1ccc(Cl)cc1Br.O=C(O)C(=O)O (centres unmarked),-51.1
11,O=c1c(Cc2c(F)cccc2Cl)c(O)ccn1C1CC1,-11.7
12,CC12CCC(=O)N1C(C(=O)Nc1nc(-c3ccccc3Cl)cs1)CS2 (centres unmarked),-6.16
13,Br.Cn1c(=N)n(CC(=O)c2cccs2)c2ccccc21,-0.146
14,Cc1ccc2[nH]cc(CCCN3C(=O)c4ccccc4C3=O)c2c1,-51.4
15,CCC(=O)Nc1ccc(S(=O)(=O)c2ccc(NC(=O)CC)cc2)cc1,0.428
16,CN(CCOc1ccc(F)cc1)Cc1ccccc1.O=C(O)C(=O)O,-23.3
17,COc1ccc(OC)c(C(=O)N2CCC(CCC(=O)NC3CC3)CC2)c1,13.1
18,COc1cccc(CC2(CO)CCCN(Cc3cc4ccccc4[nH]3)C2)c1 (centres unmarked),-37.5
19,Cc1ccc(C)c2[nH]c(=O)c(C(c3nnnn3Cc3ccccc3)N3CCc4ccccc4C3)cc12 (centres unmarked),-9.12
20,Cc1ccc(-n2c(SCn3nnc4ccccc4c3=O)nnc2-c2cccnc2)c(C)c1,-39.3
21,O=C(c1ccccc1F)N1CCC2(CC1)OCCO2,30.8
22,C/C=C(\C)c1nnc(NC(=O)OCC)s1,8.46
23,O=C(O)CSc1nnc(Cc2ccccc2)n1-c1ccccc1,5.74

row,Compound,"hERG current change (%, negative = inhibition) at 10uM [%]"
1,COc1cc(S(=O)(=O)NCc2ccncc2)c(OC)cc1Cl,6.57
2,CC1CCc2c(sc(NC(=O)C(=O)NCc3ccco3)c2C#N)C1 (centres unmarked),-66.3
3,O=C(C1=C(O)C(=O)N(c2ncccn2)C1c1ccc(Cl)cc1)c1ccco1 (centres unmarked),7.37
4,COC1CCN(C(=O)c2ccc(OC3CCN(CCc4ccccc4)CC3)cc2)CC1,-29.8
5,CC(O)c1nc2ccccc2n1Cc1ccccc1 (centres unmarked),3.15
6,Nc1nc(NCc2ccco2)nc(N2CCN(Cc3ccccc3)CC2)c1[N+](=O)[O-],-41.9
7,Nc1c(C(=O)N2CCCC2)sc2nc(-c3ccccc3)ccc12,-70.7
8,CC(CCc1ccc(O)cc1)NC(c1ccccc1)c1ccc(Cl)cc1 (centres unmarked),-14.3
9,CC1CCN(CC(O)COCCC23CC4CC(CC(C4)C2)C3)CC1.Cl (centres unmarked),-51.5
10,Cl.OC(COc1ccc(F)cc1)CN1CCN(c2ccccc2F)CC1 (centres unmarked),-66.6
11,CC1=C(C(=O)Nc2ccccc2)C(c2ccco2)NC(=O)N1 (centres unmarked),14.5
12,O=C(Cc1ccc(F)cc1)N1CCN=C1SCc1ccc([N+](=O)[O-])cc1,-47.3
13,CN(C)c1ccc(/C=C2\NC(=S)N(Cc3ccccc3)C2=O)cc1,-0.668
14,CSc1ccc(CNCC(O)c2ccccc2)cc1.Cl (centres unmarked),-55
15,Cc1ccccc1OCC(O)CN1CCN(CC(O)COc2ccccc2C)CC1 (centres unmarked),-81.6
16,O=C(NCc1ccncc1)c1ccc(Cl)c(S(=O)(=O)N2CCCCC2)c1,-22.4
17,CCN(Cc1ccccc1)C(=O)C1CCN(CC2CC=CCC2)CC1.O=C(O)C(=O)O (centres unmarked),-46.9
18,CCN1CCN(c2nc(N)c([N+](=O)[O-])c(Nc3ccc(C)cc3)n2)CC1,-68.9
19,COc1ccc(C(=O)NCC(=O)N2CCN(C(=O)c3ccco3)CC2)cc1,-13.7
20,CC(C)c1ccc(OCC(=O)N2CCN(C(=O)c3ccco3)CC2)cc1,-49.1
21,COc1ccc2c(CC(=O)Nc3ncc(C)s3)coc2c1,5.72
22,Cc1nn(Cc2ccccc2)c(C)c1NC(=O)CSc1nc(C2CC2)nc2c1cnn2-c1ccccc1,8.84
23,Cc1ccc(C)c(NC(=O)CSc2nnc3n2CCCCC3)c1,11

row,Compound,"hERG current change (%, negative = inhibition) at 10uM [%]"
1,COc1ccc(C2C(C#N)=C(N)Oc3c2c(-c2ccccc2)nn3-c2ccccc2)c(OC)c1OC (centres unmarked),-1.15
2,O=C(O)CC1S/C(=N\N=C2CCCCCC2)N(c2ccccc2)C1=O (centres unmarked),9.08
3,CCN(CC)CCCn1c2c(c(SCC(=O)Nc3ccc4c(c3)OCO4)nc1=O)CCC2,-44.6
4,CN(C)CCCNC(=O)c1cc2c3ccccc3n(C)c2s1,-40.1
5,CCN(CC)c1ccc(NC(=O)CN2CCN(CC(=O)Nc3ccc(OC)cc3)CC2)cc1,-74.9
6,Cc1noc(C)c1COC(=O)[C@@H](NC(=O)c1ccccc1Cl)C(C)C,5.09
7,Cc1ccsc1/C=N/Nc1ncc(Cl)cc1Cl,5.75
8,C/C(=N\OCC(=O)NCC(F)(F)F)c1cc2ccccc2o1,-1.58
9,COc1ccc(N2CCN(C(=O)C3(C)CC3(Cl)Cl)CC2)cc1 (centres unmarked),2.66
10,CCOc1ccc(C2=Nn3c(nnc3-c3ccc(OC)cc3)SC2)cc1,-16
11,Cc1ccc(NC(=O)N2CCN(C/C=C/c3ccccc3)CC2)cc1,-44.6
12,COC(=O)c1cc(S(=O)(=O)NCC2CCN(Cc3ccc(Cl)cc3)CC2)c[nH]1,-71.2
13,CCNS(=O)(=O)c1ccc(CCC(=O)N2CCN(c3ccc(OC)cc3)CC2)cc1,-8.99
14,Cn1c(=O)c2c([nH]c(=S)n2Cc2ccc(Cl)cc2)n(C)c1=O,17
15,CCOC(=O)c1c(C)n(C)c2c(C)cc(O)c(OC(=O)CC)c12,7.65
16,CC(=O)Nc1ccc(NC(=O)C(C)OC(=O)CNC(=O)c2sc3ccccc3c2Cl)cc1 (centres unmarked),18.6
17,COc1ccc(OCC(=O)N2CCC(n3nccc3NC(=O)C3CC3)CC2)cc1,1.44
18,COc1cc(/C(C)=N/NC(=O)CN2CCN(S(=O)(=O)c3ccc(C)cc3)CC2)ccc1O,-11.6
19,CN1CCN(c2ccc(NC(=O)CN3CCOCC3)cc2F)CC1,24.5
20,CC(C)c1cc(CN2CCN(Cc3ccc(F)c(F)c3)C(CCO)C2)[nH]n1 (centres unmarked),-52.4
21,Cc1ccc2[nH]cc(CCNS(=O)(=O)c3ccc(F)cc3)c2c1,-4.39
22,Cc1nnc2ccc(-c3ccc(NC(=O)c4ccc(Cl)nc4)cc3)nn12,-15
23,COc1ccc(OCCN2C(=O)NC3(CCc4ccccc4C3)C2=O)cc1 (centres unmarked),-49.7

row,Compound,"hERG current change (%, negative = inhibition) at 10uM [%]"
1,CCN(C(=O)COc1cccnc1[N+](=O)[O-])C1CCS(=O)(=O)C1 (centres unmarked),-0.18
2,Cc1ccc(N(C(=O)C2CCC(=O)N2)C2(C(=O)NC3CCCC3)CCCCC2)cc1 (centres unmarked),0.218
3,Cc1cc(C)c2nc(N(CCCN(C)C)C(=O)c3ccc4c(c3)OCCO4)sc2c1.Cl,-51.2
4,CC(=O)Nc1nnc(CCS(=O)(=O)c2ccc(C)c(C)c2)s1,8.73
5,Cc1ccc(C(=O)OCc2nnc(-c3ccccc3)o2)cc1S(=O)(=O)N1CCOCC1,-26.7
6,O=C(COc1ccc(Cl)cc1)NCCNC(=O)c1cnccn1,5.3
7,Cc1cc(=O)n2ccsc2n1,3.28
8,CC(=O)N1N=C(c2ccc(Cl)cc2)CC1c1ccco1 (centres unmarked),7.11
9,Cn1c(=O)[nH]c(=O)c2c1nc(N1CCCCC1)n2CCSc1nc2ccccc2o1,11.1
10,O=C(Nc1ccccc1N1CCOCC1)c1ccc(Cl)c(S(=O)(=O)NCc2ccco2)c1,-51.8
11,COc1cccc(NC(=O)C(C)Sc2nnc(C3CC3)n2C2CC2)c1 (centres unmarked),-67
12,O=C(CSCc1ccccn1)Nc1ccccc1,1.85
13,Cc1ccc(-c2cn3nc(C)c(C)nc3n2)cc1,-6.47
14,Cn1c(SCC(=O)N2CCCC2)nnc1-c1cccs1,4.73
15,Cc1ccc2c(c1)C1CN(C)CCC1N2C(=O)Nc1cccc(Cl)c1 (centres unmarked),-51.1
16,Cn1cccc1CC(=O)NNC(=O)Nc1cccc(Cl)c1,18.9
17,CC1(C(=O)N2CCC(CC3CC(c4cccc(Br)c4)=NO3)(C(=O)NCC3CCCCC3)CC2)CC1 (centres unmarked),-20.1
18,CN1C(=O)S/C(=C/c2cccnc2)C1=O,-0.904
19,CN(C)CCCNc1ncnc2sc(-c3ccccc3)cc12.O=C(O)C(=O)O,-60.2
20,Cc1cc(C)nc(SCc2cc(=O)c(OC(=O)c3cccc([N+](=O)[O-])c3)co2)n1,-32.5
